DRD3 antagonist: antagonists of human D3 dopamine receptor; actives 2.5% (n = 360,000); max response, negative = inhibition, %; P35462; D3R cells, DiscoveRx beta-arrestin luminescence, antagonist mode; hits give low values; in the data active means max response below about -50%; inconclusive means no clear call, values can overlap the other calls
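Cells plated overnight at 1500 cells/well, then exposed to library compounds with dopamine controls for 90 minutes at 37 degrees C. DiscoveRx reagent added for 30–60 minutes at room temperature; luminescence read, quantitative HTS format.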
TRPML1 blocker: human mucolipin-1 channel inhibition; activity change, negative = inhibition, % (test concentration not listed); actives 0.02% (n = 390,000); Q9GZU1; TRPML1-inducible cells, Ca2+ dye fluorescence, FDSS; hits give low values; inhibition of EC80 agonist-evoked calcium signal; in the data active means activity change below about -50%; inconclusive means between about -30% and that limit;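 further: stimulus is agonist 54-4 at its EC80 concentration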
Target sequence (Q9GZU1 whole entry, looked up): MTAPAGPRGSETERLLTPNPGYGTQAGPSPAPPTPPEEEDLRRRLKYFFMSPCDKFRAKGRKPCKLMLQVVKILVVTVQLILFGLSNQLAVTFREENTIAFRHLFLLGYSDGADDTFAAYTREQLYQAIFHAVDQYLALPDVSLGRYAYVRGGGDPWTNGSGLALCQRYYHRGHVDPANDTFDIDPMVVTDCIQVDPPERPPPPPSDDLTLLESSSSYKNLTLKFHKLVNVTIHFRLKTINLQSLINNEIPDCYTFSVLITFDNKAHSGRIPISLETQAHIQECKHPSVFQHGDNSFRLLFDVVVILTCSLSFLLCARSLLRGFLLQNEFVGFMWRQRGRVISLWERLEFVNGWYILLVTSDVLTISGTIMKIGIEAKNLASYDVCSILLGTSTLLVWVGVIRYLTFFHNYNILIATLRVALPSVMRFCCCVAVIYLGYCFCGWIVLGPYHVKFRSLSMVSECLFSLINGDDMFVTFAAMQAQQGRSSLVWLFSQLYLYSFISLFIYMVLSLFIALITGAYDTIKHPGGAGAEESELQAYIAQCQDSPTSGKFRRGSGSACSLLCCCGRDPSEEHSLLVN
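Calcium fluorescence in TRPML1-DL cells induced overnight with Tet: a 110 s read after compound pin addition, then a 110 s antagonist read after challenge with 54-4 at 4 uM final (EC80).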
D3 ag: activates the human D3 dopamine receptor | P35462 | D3R DiscoveRx beta-arrestin cells, luminescence, 90 min | max activation, % | actives 0.58% (n = 410,000); in the data active means max activation above about 30%
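Cells at 1500/well, incubated overnight, then treated with pinned compounds (dopamine as control) for 90 min at 37 degrees C. DiscoveRx reagent added for 30 - 60 minutes at room temperature; luminescence read.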
TRPML1 agonist: agonists of human TRPML1 channel | Q9GZU1 | TRPML1-expressing cells, Ca2+ dye fluorescence, FDSS | activation, % (no concentration beside the values) | actives 0.12% (n = 410,000) | AID 624414; in the data active means activation above about 50%; inconclusive means mostly about 30% to 49%
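Cells: TRPML1-DL, 1X Tet inducer, ~16 h at 37 degrees C/5% CO2. Dye: ABD Ca8 no-wash + quencher, 45-90 min RT. Read: 10 s baseline, compound add, 110 s agonist phase; 54-4 EC80 (4uM final), 110 s antagonist phase.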
Of the large screens only hits and unclear results are named; the others gave an inactive call; ! = a repeat was not active. Sampled rows, rich in hits. Any-hit rate of the full collection: about 2.9%.

O=C(COC(=O)C1CC2C=CC1C2)Nc1cccc(S(=O)(=O)N2CCCCC2)c1 (configuration not stated)	D3 ag 31
O=C(NCC1CCN(Cc2cccc(Cl)c2)CC1)Nc1ccc(F)c(Cl)c1	none (no result: DRD3 antagonist)
CCCC(=O)O[C@]1(C(=O)COC(=O)CC)[C@@H](C)C[C@H]2[C@@H]3CCC4=CC(=O)C=C[C@]4(C)[C@@]3(F)[C@@H](O)C[C@@]21C	none (no result: DRD3 antagonist, TRPML1 blocker, TRPML1 agonist)
CN(C)c1cc[n+](CC(=O)Nc2cc(C(F)(F)F)ccc2Cl)cc1	DRD3 antagonist -58.7
COc1ccc(CN2CCN(Cc3ccc(C(F)(F)F)cc3)CC2)c(OC)c1	none
Cc1cc(C(=O)N2CCC2(C)C(=O)NS(=O)(=O)c2cccc(OC(F)F)c2)nn1C (configuration not stated)	D3 ag 74.0 (no result: TRPML1 blocker)
O=C1c2ccccc2C(=O)C1c1ccc(F)cc1	D3 ag 62 (no result: DRD3 antagonist, TRPML1 blocker, TRPML1 agonist)
N#C/C(=C/c1ccccc1)C(=O)NCc1ccccc1	none
COC(=O)[C@@]1(Cc2ccccc2)[C@@H]2C(=CC(=O)[C@H]2CC(=O)C(=O)N(C)C)CN1C(=O)c1ccccc1	DRD3 antagonist -51
CCO[C@@H]1OC(C(=O)N2CCOCC2)=C[C@H](C2CC2)[C@H]1CCCO	none
Cc1ccc(-n2c(C3CC3c3ccc(Cl)cc3)n[nH]c2=S)cc1 (configuration not stated)	DRD3 antagonist -61
Clc1ccc(Nc2nnc(Cc3ccncc3)c3ccccc23)cc1	none (no result: DRD3 antagonist, TRPML1 blocker, TRPML1 agonist)
O=C(CCN1CCN(c2ccccc2)CC1)Nc1cccc(Br)c1	DRD3 antagonist -73
CCOc1ccc(OCC(=O)NCCS(=O)(=O)N2CCN(c3ccccc3)CC2)cc1	none
COc1cccc(NC(=O)NNC(=O)CCc2ccc(O)c(O)c2)c1	D3 ag 66.9
Cc1cc(Cl)ccc1OCC(=O)Nc1ccccc1N1CCOCC1	TRPML1 agonist 75
CCOc1ccc(OCC(=O)NCCS(=O)(=O)N2CCN(c3ccc(F)cc3)CC2)cc1	D3 ag 37.9!
O=C(Nc1ccccc1SC(=O)c1ccccc1)c1ccccc1	none
CC(C)(C)c1ccc(C2Sc3ccccc3NC3=C2C(=O)c2ccccc23)cc1 (configuration not stated)	none (no result: DRD3 antagonist)
CCOC(=O)c1ccc(NC(=O)Cn2ncc(Cl)c(Cl)c2=O)cc1	DRD3 antagonist inconclusive
CC1(C)S[C@@H]2[C@H](NC(=O)COc3ccccc3)C(=O)N2[C@@H]1C(=O)OCc1cccc2cccnc12	none (no result: DRD3 antagonist, TRPML1 blocker, D3 ag)
COc1ccc(/C=N/NC(=O)c2[nH]c3ccc(Br)cc3c2-c2ccccc2)c(C(=O)O)c1OC	DRD3 antagonist inconclusive
COC(=O)C1CCCN1C(=O)C1CCCN1C(=O)CNC(=O)OCc1ccccc1 (configuration not stated)	DRD3 antagonist -54
COc1ccc(C(CNC(=O)c2cccc(N(C)C)c2)N2CCCC2)cc1 (configuration not stated)	none
COc1ccc(/C=N/N2CCN(Cc3ccc(C)cc3)CC2)cc1Br	DRD3 antagonist -92
CC(C)(C)n1nnnc1CN1CCN(C(c2ccccc2)c2ccccc2)CC1	none
Cc1cc(C)cc(CC(=O)N2CCC2(C)C(=O)NS(=O)(=O)c2ccc(C#N)cc2)c1 (configuration not stated)	D3 ag 70.4 (no result: TRPML1 blocker)
C/C(=N\NC(=O)c1ccc(Cl)c(Cl)c1)c1ccccn1	DRD3 antagonist inconclusive
COc1ccc(-c2nc(-c3ccc(NC(=O)c4ccncc4)cc3)no2)cc1OC	D3 ag 50
COC(=O)C1=C(C(=O)OC)[C@@H]2N(C)c3ccccc3[C@@]23C[C@@H](CO)N(C(=O)c2cccs2)C3=N1	DRD3 antagonist -51
COc1ccc(S(=O)(=O)NCc2ccc(C(=O)NCCN(C)Cc3ccccc3)cc2)cc1	DRD3 antagonist -62
N#Cc1c(Nc2ccccc2)[n+]([O-])c2ccc(Cl)cc2[n+]1[O-]	DRD3 antagonist -55
Cn1c(=O)c2c(-c3ccccc3)n(-c3cc(Cl)c([N+](=O)[O-])cc3O)cc2n(C)c1=O	none (no result: TRPML1 blocker)
Cc1ccc(S(=O)(=O)N2[C@@H](c3ccccc3)C(C(=O)O)=CC[C@H]2c2ccc(C(C)C)cc2)cc1	DRD3 antagonist inconclusive
COCCn1c(C)cc(C2=NNC(=Nc3ccc(OC)cc3)SC2)c1C	none
CCN1CCN(c2nc(Nc3ccccc3F)nc(N)c2[N+](=O)[O-])CC1	DRD3 antagonist -63
COc1ccccc1C1CCN(Cc2ccccc2)CC1	DRD3 antagonist -116
COc1ccc(N(C)S(=O)(=O)c2cccc(C(=O)NCC(c3ccco3)N3CCCC3)c2)cc1 (configuration not stated)	DRD3 antagonist -57
CCOC(=O)c1nnc(-c2cccs2)nc1Oc1ccccc1C(=O)OC	none
COc1cc(Br)c(C(C)NC(=O)c2ccccc2)cc1OC (configuration not stated)	D3 ag 40
CC(Cc1ccccn1)NC(=O)c1ccc(OC2CCN(CCc3ccccc3)CC2)cc1 (configuration not stated)	DRD3 antagonist -66
CCCC(=O)N1CCC1(C)C(=O)NS(=O)(=O)c1cccc(C)c1 (configuration not stated)	D3 ag 92.5 (no result: TRPML1 blocker)
COc1cccc(C(=O)N2CCN(Cc3cc(Br)ccc3OC)CC2)c1	DRD3 antagonist -84
CCOC(=O)c1cnc2c(OC)cccc2c1N1CCN(c2ccccc2F)CC1	none (no result: DRD3 antagonist)
O=c1c2ccccc2ncn1CCCSc1ccccc1	DRD3 antagonist -54
O=C(NCCc1ccccc1)c1c(O)c2cccc3c2n(c1=O)CC3	none
COc1ccc(CN2CCN(Cc3c[nH]c4ccccc34)CC2)c(OC)c1	DRD3 antagonist -74
COc1ccc(CN2CCCCCC2)c(C)c1C	DRD3 antagonist -75
C=CCc1cc(/C=C2/NC(=O)NC2=O)cc(OCC)c1O	none
Cc1ccc(/C(=C\CN2CCCC2)c2cccc(/C=C/C(=O)O)n2)cc1	none (no result: DRD3 antagonist, TRPML1 blocker, TRPML1 agonist)
O=C(N/N=C/c1ccccc1Cl)c1[nH]c2ccc(Br)cc2c1-c1ccccc1	TRPML1 agonist 71
CCn1cc(C(=O)NCc2ccc(Cl)cc2)c(=O)c2cc(S(=O)(=O)N(C)C3CCCCC3)ccc21	none (no result: DRD3 antagonist)
CCCCC1C(=O)N(c2ccccc2)N(c2ccc(O)cc2)C1=O (configuration not stated)	DRD3 antagonist -74.3
NC(=O)CC(NC(=O)Cc1cccc2ccccc12)c1ccc(NC2CC3CCC2C3)c([N+](=O)[O-])c1 (configuration not stated)	DRD3 antagonist -65
COc1ccc(Cl)cc1NC(=O)CN(C)C(=O)c1ccc(N2CCCCC2)c([N+](=O)[O-])c1	TRPML1 agonist 61
CC1(C)Cc2c(c(-c3ccco3)nc3sc4c(NCCO)ncnc4c23)CO1	none
O=C(Nc1nc2nc(-c3ccccc3)cc(-c3ccccc3)n2n1)c1ccco1	none
CCO[C@H]1OC(C(=O)N2CCOCC2)=C[C@@H](C2CC2)[C@@H]1CCCO	DRD3 antagonist -55
COCCn1c(SCC(=O)N2CCCCC2)nc2ccccc2c1=O	none
CCN(CC)C(=O)c1ccc2nc3ccccc3nc2c1	DRD3 antagonist -63
NC(=O)C1CCN(C(=O)CSc2nc3ccccc3[nH]2)CC1	none
COc1cccc(-n2c(=O)c3ccccc3n3c(=S)[nH]nc23)c1	TRPML1 blocker -51
Cn1cnc([N+](=O)[O-])c1S(=O)(=O)c1cccc(Cl)c1	DRD3 antagonist -92
COc1cccc(NC(=O)c2cnn(-c3ccccc3)c2-n2cccc2)c1	none (no result: DRD3 antagonist)
N#Cc1ccc(CSc2nc(N)cc(N)n2)cc1	DRD3 antagonist -55
CSc1nc(C)cc(Nc2c(C)cc(C)cc2C)n1	none (no result: DRD3 antagonist)
CCOc1ccc2nc(NC(=O)c3nc(SCc4ccccc4F)ncc3Cl)sc2c1	none (no result: DRD3 antagonist)
CCCCCCCCCCCCCCCC(=O)O[C@@H]1CC(C)=C(/C=C/C(C)=C/C=C/C(C)=C/C=C/C=C(C)/C=C/C=C(C)/C=C/C2=C(C)C[C@@H](OC(=O)CCCCCCCCCCCCCCC)CC2(C)C)C(C)(C)C1	none (no result: DRD3 antagonist, TRPML1 blocker, TRPML1 agonist)
O=[N+]([O-])c1ccc(C=CC=Cc2ccccc2)cc1	none
Cn1cnc([N+](=O)[O-])c1S(=O)(=O)Oc1ccccc1	DRD3 antagonist -84
